{
  "source": "paper PMC9911399",
  "about": "“Two distinct binding modes provide the RNA-binding protein RbFox with extraordinary sequence specificity”",
  "binders": {"B1": {"name": "AACCCAG (DNA:RNA)", "RNA": "GGGAGACCGGAAUUCAGAUUGUCCAACCCAGUUAAAUCCCGUCGUAGCCACCA", "DNA 1": "CAATCTGAATTCCGGTCTCCC", "DNA 2": "TGGTGGCTACGACGGGATT"}, "B2": {"name": "CCAAUCA (DNA:RNA)", "RNA": "GGGAGACCGGAAUUCAGAUUGUCCCCAAUCAUUAAAUCCCGUCGUAGCCACCA", "DNA 1": "CAATCTGAATTCCGGTCTCCC", "DNA 2": "TGGTGGCTACGACGGGATT"}, "B3": {"name": "UCAGUGG (DNA:RNA)", "RNA": "B2 RNA with C25U, A28G, C30G, A31G", "DNA 1": "CAATCTGAATTCCGGTCTCCC", "DNA 2": "TGGTGGCTACGACGGGATT"}, "B4": {"name": "AGUUGAG (DNA:RNA)", "RNA": "B1 RNA with A26G, C27U, C28U, C29G", "DNA 1": "CAATCTGAATTCCGGTCTCCC", "DNA 2": "TGGTGGCTACGACGGGATT"}, "B5": {"name": "AUAGCCG (DNA:RNA)", "RNA": "B1 RNA with A26U, C27A, C28G, A30C", "DNA 1": "CAATCTGAATTCCGGTCTCCC", "DNA 2": "TGGTGGCTACGACGGGATT"}, "B6": {"name": "AAGUGAG (DNA:RNA)", "RNA": "B1 RNA with C27G, C28U, C29G", "DNA 1": "CAATCTGAATTCCGGTCTCCC", "DNA 2": "TGGTGGCTACGACGGGATT"}, "B7": {"name": "UGCAUGG (DNA:RNA)", "RNA": "B1 RNA with A25U, A26G, C28A, C29U, A30G", "DNA 1": "CAATCTGAATTCCGGTCTCCC", "DNA 2": "TGGTGGCTACGACGGGATT"}, "B8": {"name": "UGCAUAA (DNA:RNA)", "RNA": "B2 RNA with C25U, C26G, A27C, C30A", "DNA 1": "CAATCTGAATTCCGGTCTCCC", "DNA 2": "TGGTGGCTACGACGGGATT"}, "B9": {"name": "UGCAUGA (DNA:RNA)", "RNA": "B2 RNA with C25U, C26G, A27C, C30G", "DNA 1": "CAATCTGAATTCCGGTCTCCC", "DNA 2": "TGGTGGCTACGACGGGATT"}, "B10": {"name": "UCCUGCA (DNA:RNA)", "RNA": "B2 RNA with C25U, A27C, A28U, U29G", "DNA 1": "CAATCTGAATTCCGGTCTCCC", "DNA 2": "TGGTGGCTACGACGGGATT"}, "B11": {"name": "UGCGUGG (DNA:RNA)", "RNA": "B1 RNA with A25U, A26G, C28G, C29U, A30G", "DNA 1": "CAATCTGAATTCCGGTCTCCC", "DNA 2": "TGGTGGCTACGACGGGATT"}, "B12": {"name": "UGCAUCA (DNA:RNA)", "RNA": "B2 RNA with C25U, C26G, A27C", "DNA 1": "CAATCTGAATTCCGGTCTCCC", "DNA 2": "TGGTGGCTACGACGGGATT"}, "B13": {"name": "UGCCUGG (DNA:RNA)", "RNA": "B1 RNA with A25U, A26G, C29U, A30G", "DNA 1": "CAATCTGAATTCCGGTCTCCC", "DNA 2": "TGGTGGCTACGACGGGATT"}, "B14": {"name": "UGCAUUA (DNA:RNA)", "RNA": "B2 RNA with C25U, C26G, A27C, C30U", "DNA 1": "CAATCTGAATTCCGGTCTCCC", "DNA 2": "TGGTGGCTACGACGGGATT"}, "B15": {"name": "UGCGUCA (DNA:RNA)", "RNA": "B2 RNA with C25U, C26G, A27C, A28G", "DNA 1": "CAATCTGAATTCCGGTCTCCC", "DNA 2": "TGGTGGCTACGACGGGATT"}, "B16": {"name": "GCCAUCG (DNA:RNA)", "RNA": "B2 RNA with C25G, A27C, A31G", "DNA 1": "CAATCTGAATTCCGGTCTCCC", "DNA 2": "TGGTGGCTACGACGGGATT"}, "B17": {"name": "GUCAUAC (DNA:RNA)", "RNA": "B1 RNA with A25G, A26U, C28A, C29U, G31C", "DNA 1": "CAATCTGAATTCCGGTCTCCC", "DNA 2": "TGGTGGCTACGACGGGATT"}, "B18": {"name": "AUUUCGA (DNA:RNA)", "RNA": "B1 RNA with A26U, C27U, C28U, A30G, G31A", "DNA 1": "CAATCTGAATTCCGGTCTCCC", "DNA 2": "TGGTGGCTACGACGGGATT"}, "B19": {"name": "AAACAAG (DNA:RNA)", "RNA": "B1 RNA with C27A, C29A", "DNA 1": "CAATCTGAATTCCGGTCTCCC", "DNA 2": "TGGTGGCTACGACGGGATT"}, "B20": {"name": "UAAUACC (DNA:RNA)", "RNA": "B2 RNA with C25U, C26A, A28U, U29A, A31C", "DNA 1": "CAATCTGAATTCCGGTCTCCC", "DNA 2": "TGGTGGCTACGACGGGATT"}},
  "note": "Where a chain is given by its changes, count along the chain named. Over roughly 16,000 sequences, “ka relative to ugcaugu” has its median near 0.096; the highest 2% begin near 0.35. The sample holds the highest values, similar sequences and a random draw of the others, so the mix is not that of the screen.",
  "data": [
    {"target": "T1, RBFOX1 RRM RbFoxmut (Fox-RRM*) (Homo sapiens, UniProt Q9NWB1 109-208, R118D;E147R;N151S;E152T)", "T1 sequence": "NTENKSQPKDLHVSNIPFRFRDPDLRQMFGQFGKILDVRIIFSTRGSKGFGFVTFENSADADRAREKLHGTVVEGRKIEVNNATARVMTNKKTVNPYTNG", "assay": "EMSA; HiTS-Eq, 1 nM pool, 10 min; buffer printed only for the single-RNA assays: 10 mM Tris pH 7.5, 150 mM NaCl, 3.4 mM EDTA, 0.001% NP-40, 30 C", "details": "tags: His6 N-terminal (pET28a); label: 5' 32P", "procedure,_shortened": "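Purified RbFox RRM (wild type or mutant) was equilibrated for 10 min in 50 µL with 1 nM of a 5′-radiolabelled pool of RNA with 7 randomized nucleotides, its flanks annealed to DNA oligonucleotides, across increasing protein concentrations. Free RNA was separated by 8% native PAGE, excised, reverse-transcribed, PCR-barcoded and sequenced on an Illumina HiSeq 2500. Relative association constants came from read-count changes of each variant against the control reaction, normalised to the cognate motif.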", "values": [
      {"binder": "B1", "binding signal": "0.0936 KA relative to UGCAUGU"},
      {"binder": "B2", "binding signal": "0.0737 KA relative to UGCAUGU"},
      {"binder": "B3", "binding signal": "0.101 KA relative to UGCAUGU"},
      {"binder": "B4", "binding signal": "0.133 KA relative to UGCAUGU"},
      {"binder": "B5", "binding signal": "0.119 KA relative to UGCAUGU"},
      {"binder": "B6", "binding signal": "0.137 KA relative to UGCAUGU"},
      {"binder": "B7", "binding signal": "0.935 KA relative to UGCAUGU"},
      {"binder": "B8", "binding signal": "0.146 KA relative to UGCAUGU"},
      {"binder": "B9", "binding signal": "0.692 KA relative to UGCAUGU"},
      {"binder": "B10", "binding signal": "0.24 KA relative to UGCAUGU"},
      {"binder": "B11", "binding signal": "0.138 KA relative to UGCAUGU"},
      {"binder": "B12", "binding signal": "0.565 KA relative to UGCAUGU"},
      {"binder": "B13", "binding signal": "0.233 KA relative to UGCAUGU"},
      {"binder": "B14", "binding signal": "0.163 KA relative to UGCAUGU"},
      {"binder": "B15", "binding signal": "0.155 KA relative to UGCAUGU"},
      {"binder": "B16", "binding signal": "0.0927 KA relative to UGCAUGU"},
      {"binder": "B17", "binding signal": "0.1 KA relative to UGCAUGU"},
      {"binder": "B18", "binding signal": "0.114 KA relative to UGCAUGU"},
      {"binder": "B19", "binding signal": "0.0927 KA relative to UGCAUGU"},
      {"binder": "B20", "binding signal": "0.0785 KA relative to UGCAUGU"}
    ]}
  ]
}
